The target of experiment [1] is Tumor necrosis factor receptor superfamily member 10B (Homo sapiens) (UniProt O14763). Put plainly: viability loss of caspase-8 NB7 cells with TRAIL – with/without TRAIL, luminescence panel, confirmation (AID 651596). The note with it: NB7 neuroblastoma + caspase-8, TRAIL sensitization, NB7 Caspase-8, with TRAIL, mean of runs, at 10 µM, stronger effect = higher value.
Experiment in experiment [2]: as above
The note with it: NB7 neuroblastoma + caspase-8, without TRAIL, NB7 Caspase-8, without TRAIL, mean of runs, at 10 µM.

Chain of Tumor necrosis factor receptor superfamily member 10B (Homo sapiens) (O14763 whole entry, looked up): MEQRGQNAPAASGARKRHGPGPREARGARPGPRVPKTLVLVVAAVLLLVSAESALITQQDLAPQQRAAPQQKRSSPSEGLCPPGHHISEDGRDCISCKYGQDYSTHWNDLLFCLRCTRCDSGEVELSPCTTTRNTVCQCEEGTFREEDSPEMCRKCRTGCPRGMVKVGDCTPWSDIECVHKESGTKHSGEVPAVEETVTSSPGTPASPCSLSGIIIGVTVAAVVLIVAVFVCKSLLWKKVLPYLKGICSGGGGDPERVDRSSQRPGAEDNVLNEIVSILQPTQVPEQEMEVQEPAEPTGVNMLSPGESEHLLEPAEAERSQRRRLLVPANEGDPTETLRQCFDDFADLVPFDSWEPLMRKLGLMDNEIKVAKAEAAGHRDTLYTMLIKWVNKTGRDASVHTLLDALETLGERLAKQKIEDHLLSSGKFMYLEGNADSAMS

`CC(C)c1ccc(NC(=O)Nc2nc(C(N)C3CCCCC3)cs2)cc1` (configuration not stated): the values for the activity in experiment [1] and in experiment [2] were 92.2% and 99.3%, respectively.
The like results for `O=C(N/N=C/c1cc(O)ccc1[N+](=O)[O-])c1ccc2c(c1)OCCO2` were, in that order, 91% and 87.7%.
Turning to `CC(=O)c1c(C)[nH]c(C(=O)Nc2ccccn2)c1C`, the activity in experiment [1] and in experiment [2] was 31.1% in each case.
Regarding `CCn1cc(-c2cc(C(=O)O)c3ccccc3n2)cn1`, the values for the activity in experiment [1] and in experiment [2] were 65% and 58.2%, respectively.
For `COc1cc(SC#N)ccc1N=Cc1c(C)[nH]n(-c2ccc(C)c(C)c2)c1=O`, in that order: 93% and 97.7%.
As for `CCC(C(=O)O/N=C(\N)c1ccccc1)c1ccccc1` (configuration not stated), the activity is 81.9% in experiment [1] and 81.6% in experiment [2].
The like results for `O=c1[nH]c(/C=C/c2ccccc2Cl)nc2ccccc12` were, in that order, 75.5% and 65.7%.
For `COc1cccc(-c2nnc(Nc3nc4c(F)cccc4s3)o2)c1`, in that order: 81.2% and 84.2%.
The like results for `CCCCCC(=O)N1C[C@H](n2cc(COC(=O)c3ccccc3)nn2)[C@@H](O)C[C@@H]1c1ccc(Cl)cc1` were, in that order, 72.6% and 61%.
Consider `Cc1cnc(NC(=O)COc2ccccc2Cl)s1`, for which the activity in experiment [1] turned out to be 83%; in experiment [2], 82.7%.
The like results for `Cc1cc(-c2ccccc2)nc(N/N=C/c2ccccc2)n1` were, in that order, 61.6% and 50.3%.
For `Cc1ccc2oc(/N=C(\N)NC(=O)C3CC3)nc2c1`, in that order: 56.4% and 71%.
For `Cc1nn(-c2ccccc2)c(Cl)c1/C=N/NC(=O)c1ccn[nH]1`, in that order: 79.8% and 71.3%.
For the compound `CCN(CC)CCN1C(=O)/C(=C\c2ccc(Cl)c([N+](=O)[O-])c2)SC1=Nc1ccc(OC)cc1`, the activity in experiment [1] is 82.2%; in experiment [2] it was 97.3%.
For `CCOc1cc(C(=O)O/N=C(\N)c2ccccn2)cc(OCC)c1OCC`, in that order: 91.1% and 78.5%.
The like results for `C/C(=N\NC(=O)c1ccncc1)c1cccc(NC(=O)c2ccc(C(C)(C)C)cc2)c1` were, in that order, 85.5% and 81.6%.
Turning to `C#Cc1ccc(NC(=O)C2(C)CCN2C(=O)C2(c3ccccc3)CCCC2)cc1` (configuration not stated), the activity in experiment [1] worked out at 91.3%; in experiment [2] it was 84.6%.
For `Cc1ccc(CN=c2c([N+](=O)[O-])nn(-c3cccc(C)c3)n2O)cc1`, in that order: 16.2% and 24.7%.
For `Cc1ccsc1/C=C/c1ccc2ccccc2n1`, in that order: 42.2% and 30.9%.
Turning to `O=C(NNC(=O)c1cc(OCC(F)(F)F)ccc1OCC(F)(F)F)c1cccc(C(F)(F)F)c1`, the figures for the activity in experiment [1] and in experiment [2] were 50.6% and 44.2%, respectively.
For `COc1ccc(-c2nc3ccccc3[nH]2)cc1`, in that order: 89% and 90.7%.
Take `Cc1cccc(-c2noc(-c3ccc4c(c3)OCO4)n2)c1`: the activity amounted to 64.6% in experiment [1] and 60.1% in experiment [2].
Regarding `COc1cccc2c1C(CO)N1C(C#N)C3CC(C(=O)O)C(C1C2)N3C` (configuration not stated), the activity in experiment [1] worked out at 59.9%; in experiment [2], 83.8%.
For `Clc1ccc(-c2nc(-c3ccccn3)no2)cc1Cl`, in that order: 77.5% and 74.5%.
With `COc1cccc2sc(N(CCCN(C)C)C(=O)c3ccc(S(=O)(=O)N4CCc5ccccc5C4)cc3)nc12`, the activity in experiment [1] was determined as 56.8%; in experiment [2], 79%.
The like results for `CN(C)CCCN(C(=O)c1ccc(S(=O)(=O)N(C)C2CCCCC2)cc1)c1nc2ccc(Br)cc2s1` were, in that order, 46.2% and 45%.
For `CNC[C@@H](CC1CCCCC1)NC[C@H](CC(C)C)NCCc1cccc(C(F)(F)F)c1`, in that order: 99.4% and 99.7%.
The like results for `CN(C)CCCN(C(=O)/C=C/c1cccs1)c1nc2c(F)cccc2s1` were, in that order, 56.7% and 93%.
As for `c1ccc(COc2ncnc3c2ncn3CCCNCC(c2ccccc2)c2ccccc2)cc1`, the activity in experiment [1] is 18.2%; in experiment [2], 41.5%.
For `CCN1CCN(c2ccc(S(=O)(=O)N3CCCCC3)cc2NC(=O)/C=C/c2ccc(OC(F)F)cc2)CC1`, in that order: 3.5% and 5.28%.
On to `COc1ccc(C(=O)Nc2ccc(C)cn2)c(OC)c1`, for which the figures for the activity in experiment [1] and in experiment [2] were 95.3% and 95.2%, respectively.
For `Cc1nc(-c2ccc(NC(=O)c3ccc(Br)o3)cc2)cs1`, in that order: 68.5% and 67.5%.
On to `O=C(Nc1ccc(NC(=O)c2ccccc2F)cn1)c1ccco1`, for which the activity in experiment [1] is 66.8%; in experiment [2], 58.3%.
For `COc1ccc(/C(N)=N/OC(=O)c2c(-c3ccccc3Cl)noc2C)cc1OC`, in that order: 99.1% and 98.8%.
The like results for `O=C(COc1ccccc1)Nc1cccc(-c2ccc(N3CCOCC3)nn2)c1` were, in that order, 72.7% and 77.8%.
For `Cc1nn(-c2ccccc2)c(Cl)c1/C=N/NC(=O)c1[nH]ncc1Br`, in that order: 83.7% and 71.9%.
Consider `Cc1cc2nc(N3C(=O)CNC3=S)sc2cc1C`, for which the figures for the activity in experiment [1] and in experiment [2] were 67.8% and 64.7%, respectively.
The like results for `Cc1ccccc1C(=O)O/N=C(\N)c1cccc([N+](=O)[O-])c1` were, in that order, 80.9% and 79.9%.
For `Cc1cccc(NC(=S)NC(=O)c2oc3ccccc3c2C)n1`, in that order: 70% and 60.1%.
For `CCOc1ccc(-c2cc(C(=O)N/N=C/c3cccnc3)c3ccccc3n2)cc1`, in that order: 74.2% and 74.4%.
Turning to `Cc1ccc(-c2nc(N/N=C/c3cccnc3)c3ccccc3n2)cc1`, the results for the activity in experiment [1] and in experiment [2] were 94.3% and 88.2%, respectively.
The like results for `O=C(Nc1ccc2c(c1)OCCO2)c1ccc2nccnc2c1` were, in that order, 53.5% and 50.4%.
The like results for `COc1ccc(-c2cc(CNc3nc(NC(C)C)nc4cc(-c5ccccc5)sc34)on2)cc1` were, in that order, 91.6% and 92.4%.
The like results for `COC(=O)c1ccccc1NC(=O)c1nc(S(=O)(=O)Cc2ccccc2)ncc1Cl` were, in that order, 84.1% and 99.6%.
For the compound `Cc1ccnc(NC(=S)NC(=O)c2ccco2)c1`, the activity in experiment [1] turned out to be 65.5%; in experiment [2], 57.7%.
The like results for `COc1ccc2c(c1OC)C(=O)OC2Nc1nc(-c2ccc(-c3ccccc3)cc2)cs1` (configuration not stated) were, in that order, 47.4% and 49.4%.

These data come from PubChem BioAssay.
